From the OligoGym collection come the findings set out here.
Note: reference of the scale not given here.

In one experiment the target is SEC61B. Description: pooled miR-30 sensor sort-seq; sequence = guide strand. The following applies: shRNA.
On to AAATGTGCAACATAAATACAGA, for which the sensor-assay potency score (higher = more potent) was -1.05. The same measure, in the same setting: in the case of TACTGGAACAGGGCCAACTTTG it was -1.5; in that of TCTTCTGTGTAGAATCGCCACA, -0.746. In turn, TTCCTCTGCCGGACAGTGGATC returned a sensor-assay potency score (higher = more potent) of -1.27. In the case of TGCAACATAAATACAGAAGCGA, the sensor-assay potency score (higher = more potent) is -0.661. Regarding TAAAACAGCAAGCTTACAGAAA, the sensor-assay potency score (higher = more potent) was -1.05. With ATGTGCAACATAAATACAGAAG, the sensor-assay potency score (higher = more potent) was -1.59.

In turn, TGGAACAGGGCCAACTTTGAGC came in with a sensor-assay potency score (higher = more potent) of -1.17. For TTCTGTGTAGAATCGCCACATC, the sensor-assay potency score (higher = more potent) was -0.647.

ATAACCAATACTGGAACAGGGC: the sensor-assay potency score (higher = more potent) was -0.892. Still for that read-out and setting: in the case of ATCTTCTGTGTAGAATCGCCAC it was -0.702. Same read-out and setting: in the case of TAGAATCGCCACATCCCCCCGG it was -0.342.

A further experiment concerns the target SEC62. The description is as above. As to conditions: shRNA.
As to TTCTATAAAATGAAGGACCGAA, the sensor-assay potency score (higher = more potent) was -0.0759.

Sequence TCCATTTCCACTACTGTGCTGG registered a sensor-assay potency score (higher = more potent) of -0.484.

TTCAATATGGTAATCAGCCAAC had a sensor-assay potency score (higher = more potent) of -1.13. In turn, TATGTCTTTATCATATTTCATT returned a sensor-assay potency score (higher = more potent) of -1.38.

TAAAGCTTCCTCTCCTTTCTTG came in with a sensor-assay potency score (higher = more potent) of 0.192. In turn, TAGTCAACCACAGACTCCCTGG came in with a sensor-assay potency score (higher = more potent) of -0.485. TAAATAAAGCTTCCTCTCCTTT returned a sensor-assay potency score (higher = more potent) of -0.505. TTGTTGGACAGTTGAATCGAAG: the sensor-assay potency score (higher = more potent) is -1.44. As for TTATGTACAGAATACACTTTAC, the sensor-assay potency score (higher = more potent) was -1.09. In turn, TGACTTTTCCTCACTGTCGGAC returned a sensor-assay potency score (higher = more potent) of -0.575. With TTTGTTGGACAGTTGAATCGAA, the sensor-assay potency score (higher = more potent) amounted to 0.088. In turn, TTTAAGTCTGCTTTTGGTCCTT yielded a sensor-assay potency score (higher = more potent) of 0.441.
